{
  "source": "PubChem BioAssay AID588855",
  "about": "(National Center for Advancing Translational Sciences (NCATS), 2011)",
  "note": "Hit rate of the full screen: of about 410,000 compounds, about 5,000 (1.2%) were called active. Inconclusive results (about 13%) are left out. Calls come from the whole dose curve; as a rule, active = well fitted inhibition curve with a large enough effect; inconclusive = small, poorly fitted or top-dose-only effect; inactive = no such curve, though single readings can be large or run the other way. Shown is part of a subset that was picked to be rich in actives. A call without a number means that no potency is given here.",
  "data": [
    {"assay": "qHTS for Inhibitors of TGF-b; note: nearly all actives have a fitted effect of over 65% in size; note: potency is the fitted concentration of half-maximal effect", "conditions": "HepG2 CAGA-GFP TGF-b/SMAD3 reporter, GFP fluorescence, 18 h, TGF-beta stimulated, 500 pg/mL final; series mostly up to 46.1 µM", "in_short": "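Inhibition of TGF-beta-driven CAGA-GFP reporter expression in HEPG2 cells is measured by cellular GFP fluorescence after 18 h stimulation with 500 pg/mL recombinant TGF-beta in 1% FBS medium at 37 degrees C.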", "values": [
      {"compound": "Cc1ccc(-c2cc(-c3coc4ccccc4c3=O)c3c(n2)-c2cc(Cl)ccc2OC3)cc1", "Potency": "inactive"},
      {"compound": "O=C(NC1CCN(Cc2ccccc2)CC1)c1ccc(Cn2c(=O)c3ccccc3n(Cc3cccc(F)c3)c2=O)cc1", "Potency": "inactive"},
      {"compound": "CS(=O)c1ccc(/C=C2\\C=Cc3ccccc32)cc1", "note": "(stereo not drawn)", "Potency": "inactive"},
      {"compound": "O=C(CC(c1cccs1)N1Cc2ccccc2C1=O)Nc1ccc(F)c(F)c1", "note": "(stereo not drawn)", "Potency": "inactive"},
      {"compound": "CC(C)CC[n+]1ccn(C2=C([O-])c3ccccc3C(=O)/C2=N\\S(=O)(=O)c2ccccc2)c1", "Potency": "3.16 µM (active)"},
      {"compound": "COc1ccc(/C=C/C(=O)c2ccc(NS(=O)(=O)c3ccc(C)cc3)cc2)cc1O", "Potency": "12.6 µM (active)"},
      {"compound": "CCCCNS(=O)(=O)CCNCc1ccccc1OC", "Potency": "inactive"},
      {"compound": "Cc1cccc(NC(=O)C2CCCN(C(=O)NCc3ccccc3)C2)c1C", "note": "(stereo not drawn)", "Potency": "inactive"},
      {"compound": "FC(F)(F)c1cc(Nc2nc3ccccc3c3nncn23)ccc1Cl", "Potency": "17.8 µM (active)"},
      {"compound": "Fc1ccc(-c2nc(Nc3cccc(Cl)c3)nc3c2COc2ccccc2-3)cc1", "Potency": "inactive"},
      {"compound": "Cc1ccc(NC(=O)Nc2nnc(-c3ccncc3)s2)cc1", "Potency": "11.2 µM (active)"},
      {"compound": "CCCCCCCNc1ccc(/C=C/c2ccnc3ccccc23)cc1", "Potency": "inactive"},
      {"compound": "CC(C)S(=O)(=O)c1oc(-c2ccc(F)cc2)nc1S(=O)(=O)c1ccc(F)cc1", "Potency": "1.26 µM (active)"},
      {"compound": "Cc1ccc2oc3c(c(=O)c2c1)C(c1ccc([N+](=O)[O-])cc1)N(CCCN1CCOCC1)C3=O", "note": "(stereo not drawn)", "Potency": "inactive"},
      {"compound": "CC(C)c1ccc(NC(=O)C2CCN(c3nc(-c4ccc(C(C)C)cc4)no3)CC2)cc1", "Potency": "inactive"},
      {"compound": "CCCN(CC1COc2ccccc2O1)C(=S)Nc1ccc(C)cc1", "note": "(stereo not drawn)", "Potency": "inactive"},
      {"compound": "Cc1ccc(-c2nnc(Nc3cccc(Br)c3)c3ccccc23)cc1S(=O)(=O)NCC1CCCO1", "note": "(stereo not drawn)", "Potency": "inactive"},
      {"compound": "CCOC(=O)N1CCc2c(sc3c2C(=O)NC(c2ccccc2F)N3)C1", "note": "(stereo not drawn)", "Potency": "inactive"},
      {"compound": "COc1ccc(-c2nc(Cn3c(=O)cc(C)c4c(C)nn(-c5ccccc5)c43)c(C)o2)cc1OC", "Potency": "inactive"},
      {"compound": "CNC(=O)C[C@H]1C(=O)N(c2ccc(OC)cc2)C[C@@H]1Cc1ccccc1", "Potency": "inactive"},
      {"compound": "CN1c2ccc(C=O)c3c(C=O)ccc(c23)N(C)C1(C)C", "Potency": "20 µM (active)"},
      {"compound": "CN1C(=O)c2ccc(C(=O)Nc3ccc(Br)cn3)cc2C1=O", "Potency": "inactive"},
      {"compound": "COc1ccc(CCNc2nc3c(-c4cccc(F)c4)nnn3c3ccccc23)cc1OC", "Potency": "inactive"},
      {"compound": "CCOc1cc(C(=O)Nc2nnc3n2CCS3)cc(OCC)c1OCC", "Potency": "inactive"},
      {"compound": "CCCOc1ccccc1C1CC(=O)Nc2cc3c(cc21)OCO3", "note": "(stereo not drawn)", "Potency": "7.08 µM (active)"},
      {"compound": "O=C(O)C1=C/C(=C/C=[N+]2c3cc(O)c(O[C@H]4OC(CO)[C@@H](O)[C@@H](O)[C@@H]4O)cc3C[C@@H]2C(=O)[O-])C[C@H](C(=O)O)N1", "note": "(stereo partly drawn)", "Potency": "inactive"},
      {"compound": "Cc1nc(/N=C(\\N)NC(=O)NC2CCCCC2)nc2ccccc12", "Potency": "12.6 µM (active)"},
      {"compound": "CN(C)c1ccc(C=Nc2ccc(/C=C/c3ccnc4ccccc34)cc2)cc1", "Potency": "inactive"},
      {"compound": "Cc1ccc(C(=O)Nc2ccccc2F)cc1S(=O)(=O)N1CCOCC1", "Potency": "inactive"},
      {"compound": "CCOc1ccccc1NC(=O)Cn1c(=O)n(Cc2ccco2)c(=O)c2sc3ccccc3c21", "Potency": "inactive"},
      {"compound": "COc1ccc(C(=O)NCc2ccc(C)cc2)cc1S(=O)(=O)N1CCCC1", "Potency": "inactive"},
      {"compound": "O=c1[nH]c2cc(Br)ccc2n2cccc12", "Potency": "inactive"},
      {"compound": "COc1ccc(OC)c(-n2nnc3c(sc4nc(C)c(Br)c(C)c43)c2=O)c1", "Potency": "inactive"},
      {"compound": "O=C(CCl)N(Cc1cccc([N+](=O)[O-])c1)c1cccc(Cl)c1", "Potency": "11.2 µM (active)"},
      {"compound": "O=C(NC1CC(=O)N(c2ccc(F)cc2)C1)C1CCCCC1", "note": "(stereo not drawn)", "Potency": "inactive"},
      {"compound": "Cc1cccc(NC(=O)C2CCN(S(=O)(=O)c3cccc4cccnc34)CC2)c1", "Potency": "inactive"},
      {"compound": "CC1(C(=O)Nc2cccc3c2CCCC3)CCN1C(=O)CCc1ccc(Cl)cc1Cl", "note": "(stereo not drawn)", "Potency": "12.6 µM (active)"},
      {"compound": "COc1ccc(-c2cn3c(C)c(C(=O)Nc4cc(C)cc(C)c4)sc3n2)cc1", "Potency": "inactive"},
      {"compound": "COc1ccc(C(C)(NC(C)=O)c2nc(-c3ccc(S(C)(=O)=O)cc3)cs2)cc1", "note": "(stereo not drawn)", "Potency": "inactive"},
      {"compound": "COc1ccccc1NC(=O)c1cc(S(=O)(=O)NCCc2ccccc2)ccc1F", "Potency": "inactive"},
      {"compound": "O=C(Cc1ccc(Cl)cc1)c1ccccc1", "Potency": "inactive"},
      {"compound": "CCCCN1CC(c2nc3ccccc3n2CCCCOc2ccc(C)cc2C)CC1=O", "note": "(stereo not drawn)", "Potency": "11.2 µM (active)"},
      {"compound": "CCOc1ccc(N(CC)C(=O)C2CCN(S(=O)(=O)c3cccc4nonc34)CC2)cc1", "Potency": "inactive"},
      {"compound": "Cc1cc(Br)cn2c(Cc3ccccc3C(F)(F)F)c(C3CCCCC3)nc12", "Potency": "inactive"},
      {"compound": "COc1ccc(CCNC(=O)CCc2c(C)nc3c(c(C)nn3-c3ccc(C)c(C)c3)c2C)c(OC)c1OC", "Potency": "inactive"},
      {"compound": "Cc1nc2cc(C(F)(F)F)ccc2n1CCNc1nc(-c2cc(Cl)c(N)c(Cl)c2)cs1", "Potency": "11.2 µM (active)"},
      {"compound": "NC(=O)C1CCN(C(=O)c2cccc(NC(=O)c3nsc4ccccc34)c2)CC1", "Potency": "inactive"},
      {"compound": "COc1ccccc1NC(=O)CC(NCCN(C)C)C(=O)O", "note": "(stereo not drawn)", "Potency": "inactive"},
      {"compound": "CCOc1ccc(C(NC(=O)c2cc(OC)c(OC)c(OC)c2)c2cc(Cl)c3cccnc3c2O)cc1", "note": "(stereo not drawn)", "Potency": "inactive"},
      {"compound": "Oc1ccc(Br)cc1/C=N/Nc1ccccn1", "Potency": "0.562 µM (active)"},
      {"compound": "CCCN(CCC)CCCNC(=O)Cn1ncc2c3ccccc3n(Cc3ccccc3)c2c1=O", "Potency": "inactive"},
      {"compound": "COc1ccccc1CSc1ncc(-c2ccc([N+](=O)[O-])cc2)[nH]1", "Potency": "12.6 µM (active)"},
      {"compound": "CCOc1ccc(NC(=S)N2CCCCCC2)cc1", "Potency": "inactive"},
      {"compound": "CCOC(=O)c1c(NC(=O)c2ccc(S(=O)(=O)N(CC)CC)cc2)sc2c1CCCCC2", "Potency": "inactive"},
      {"compound": "O=C(Cn1c(NCCO)nc2ccccc21)c1ccc(Cl)cc1Cl", "Potency": "inactive"},
      {"compound": "CCOc1cccc(NC(=O)c2ccc(F)c(S(=O)(=O)N(CC)c3cccc(C)c3)c2)c1", "Potency": "inactive"},
      {"compound": "COc1ccc(S(=O)(=O)NCCOc2ccccc2)cc1F", "Potency": "inactive"},
      {"compound": "O=c1[nH]c(CCl)nc2cc(-c3ccc(Cl)cc3)sc12", "Potency": "5.01 µM (active)"},
      {"compound": "CCN(c1ncnc2c1cnn2-c1ccc(C)cc1)C1CCCCC1", "Potency": "inactive"},
      {"compound": "Cc1ccc2sc(N(Cc3cccnc3)C(=O)C3COc4ccccc4O3)nc2c1C", "note": "(stereo not drawn)", "Potency": "inactive"},
      {"compound": "Cc1onc(C(=O)Nc2ccc3c(c2)OCO3)c1[N+](=O)[O-]", "Potency": "inactive"},
      {"compound": "COC(=O)c1ccc(C2CC(=O)Nc3cc(OC)c(OC)cc32)cc1", "note": "(stereo not drawn)", "Potency": "inactive"},
      {"compound": "Cc1ccc(S(=O)(=O)CCC(=O)OCC(=O)N(C)Cc2ccccc2)cc1", "Potency": "inactive"},
      {"compound": "Cc1cc(C)cc(OC(C)C(=O)Nc2nc3c(s2)CCCC3)c1", "note": "(stereo not drawn)", "Potency": "inactive"},
      {"compound": "O=C(c1ccccc1)N1CCN(c2cc(-c3ccccc3)nc3cc(-c4cccc(Cl)c4)nn23)CC1", "Potency": "inactive"},
      {"compound": "O=[N+]([O-])c1ccccc1SNc1ccccn1", "Potency": "inactive"},
      {"compound": "COc1ccccc1CNc1ccc(-c2nc(-c3ccccc3C)no2)cc1[N+](=O)[O-]", "Potency": "inactive"},
      {"compound": "S=c1[nH]c(=S)c2n[nH]nc2[nH]1", "Potency": "inactive"}
    ]}
  ]
}
